# In the supplement of paper PMC10849652:
# For part of these data: The full data set covers some 7,900 targets. This sample favours those with a hit. For part of these data: About 0.6% of all pairs of compound and target were hits. Values without a mark were called inactive. For part of these data: Targets with a hit are over-represented here; the source holds about 8,800 in all. For part of these data: About 0.5% of all pairs of compound and target were hits.
# Tests used:
# [1] = compound: C1=CC=C(C=C1)[C@H](COC2=CC3=C(C=C2)NC(=O)N3)NC(=O)C4=CC=CN(C4=O)CC5=CC(=C(C=C5)F)F; assay: log2 fold change, soluble protein after heating vs DMSO (PISA); higher = thermal stabilisation; K562 cells, 10 uM, 30 min; active = over 0.2 and 3.5 SD of the protein, either way, in both replicates (recomputed)
# Method in brief: (§1)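 Aliquots of K562 cells (2×10^6 cells/mL) treated with 10 μM compound for 30 min were heated for 3 min over 48°C-58°C. After pooling and extraction in PBS with 0.5% NP-40 at 4°C, soluble protein from a 21,000xg, 90 min spin was quantified by TMTpro 16plex LC-MS/MS with channel sums equalised. Thermal stability is expressed against control samples, from duplicates, as a log2 fold change.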
# [2] = compound: CC1=C(SC2=C1C(=N[C@H](C3=NN=C(N32)C)CC(=O)N)C4=CC=C(C=C4)Cl)C; assay: as above
# Method in brief: as §1
# [3] = compound: CC1=C2C(=CC=C1)N=C(N(C2=O)C3=CC=CC=C3C)CN4C=NC5=C(N=CN=C54)N; assay: as above
# Method in brief: as §1
# [4] = compound: Cc1sc2c(c1C)C(c1ccc(Cl)cc1)=N[C@@H](CC(=O)OC(C)(C)C)c1nnc(C)n1-2; assay: as above
# Method in brief: as §1
# [5] = compound: c1ccc([C@@H]2C[C@H]2NC2CCNCC2)cc1; assay: as above
# Method in brief: as §1
# [6] = compound: CC1=C2C(=CC=C1)N=C(N(C2=O)C3=CC=CC=C3C)CN4C=NC5=C(N=CN=C54)N; assay: log2 fold change, soluble protein after heating vs DMSO (PISA); higher = thermal stabilisation; K562 lysate, 10 uM; active = over 0.2 and 3.5 SD of the protein, either way, in both replicates (recomputed)
# Method in brief: (§2)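 K562 pellets were dounce-homogenised in PBS pH 7.4 containing 1 mM MgCl2, and the crude extract, at 1 mg/mL protein, was exposed to 10 μM compound for 30 min. Aliquots were heated for 3 min across 48°C-58°C, pooled, brought to 0.5% NP-40 at 4°C and spun at 21,000xg for 90 min, with the supernatant taken as soluble protein. TMTpro 16plex LC-MS/MS with equalised channel sums quantified that protein. Values are log-two fold changes in thermal stability relative to solvent controls, taken from duplicates.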
# [7] = compound: Cc1sc2c(c1C)C(c1ccc(Cl)cc1)=N[C@@H](CC(=O)OC(C)(C)C)c1nnc(C)n1-2; assay: as above
# Method in brief: as §2
# [8] = compound: c1ccc([C@@H]2C[C@H]2NC2CCNCC2)cc1; assay: as above
# Method in brief: as §2
# [9] = compound: C1=CC=C(C=C1)[C@H](COC2=CC3=C(C=C2)NC(=O)N3)NC(=O)C4=CC=CN(C4=O)CC5=CC(=C(C=C5)F)F; assay: as above
# Method in brief: as §2
# [10] = compound: CC1=C(SC2=C1C(=N[C@H](C3=NN=C(N32)C)CC(=O)N)C4=CC=C(C=C4)Cl)C; assay: as above
# Method in brief: as §2
# Chain of UniProt Q8N302 (Q8N302 whole entry, looked up): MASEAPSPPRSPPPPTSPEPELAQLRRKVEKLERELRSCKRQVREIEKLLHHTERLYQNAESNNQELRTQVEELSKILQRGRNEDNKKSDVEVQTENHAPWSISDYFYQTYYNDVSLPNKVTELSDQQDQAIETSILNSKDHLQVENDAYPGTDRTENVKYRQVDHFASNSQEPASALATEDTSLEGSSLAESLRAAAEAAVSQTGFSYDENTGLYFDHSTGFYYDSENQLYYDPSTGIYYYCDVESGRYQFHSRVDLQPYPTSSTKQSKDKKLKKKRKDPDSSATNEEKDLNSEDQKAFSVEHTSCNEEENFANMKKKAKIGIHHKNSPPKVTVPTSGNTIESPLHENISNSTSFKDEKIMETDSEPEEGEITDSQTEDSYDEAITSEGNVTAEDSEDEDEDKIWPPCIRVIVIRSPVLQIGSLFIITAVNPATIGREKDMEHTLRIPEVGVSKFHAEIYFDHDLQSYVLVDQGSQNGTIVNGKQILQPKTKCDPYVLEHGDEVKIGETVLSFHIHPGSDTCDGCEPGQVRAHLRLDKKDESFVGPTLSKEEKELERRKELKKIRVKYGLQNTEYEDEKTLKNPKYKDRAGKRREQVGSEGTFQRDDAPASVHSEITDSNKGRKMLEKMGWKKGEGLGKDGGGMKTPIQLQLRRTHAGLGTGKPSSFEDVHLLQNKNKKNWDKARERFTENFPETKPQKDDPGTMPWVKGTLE
# Chain of UniProt Q9P1F3 (Q9P1F3 whole entry, looked up): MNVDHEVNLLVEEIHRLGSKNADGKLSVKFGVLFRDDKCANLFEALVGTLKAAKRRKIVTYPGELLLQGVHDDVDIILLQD
# Chain of UniProt Q9BXX3 (Q9BXX3 whole entry, looked up): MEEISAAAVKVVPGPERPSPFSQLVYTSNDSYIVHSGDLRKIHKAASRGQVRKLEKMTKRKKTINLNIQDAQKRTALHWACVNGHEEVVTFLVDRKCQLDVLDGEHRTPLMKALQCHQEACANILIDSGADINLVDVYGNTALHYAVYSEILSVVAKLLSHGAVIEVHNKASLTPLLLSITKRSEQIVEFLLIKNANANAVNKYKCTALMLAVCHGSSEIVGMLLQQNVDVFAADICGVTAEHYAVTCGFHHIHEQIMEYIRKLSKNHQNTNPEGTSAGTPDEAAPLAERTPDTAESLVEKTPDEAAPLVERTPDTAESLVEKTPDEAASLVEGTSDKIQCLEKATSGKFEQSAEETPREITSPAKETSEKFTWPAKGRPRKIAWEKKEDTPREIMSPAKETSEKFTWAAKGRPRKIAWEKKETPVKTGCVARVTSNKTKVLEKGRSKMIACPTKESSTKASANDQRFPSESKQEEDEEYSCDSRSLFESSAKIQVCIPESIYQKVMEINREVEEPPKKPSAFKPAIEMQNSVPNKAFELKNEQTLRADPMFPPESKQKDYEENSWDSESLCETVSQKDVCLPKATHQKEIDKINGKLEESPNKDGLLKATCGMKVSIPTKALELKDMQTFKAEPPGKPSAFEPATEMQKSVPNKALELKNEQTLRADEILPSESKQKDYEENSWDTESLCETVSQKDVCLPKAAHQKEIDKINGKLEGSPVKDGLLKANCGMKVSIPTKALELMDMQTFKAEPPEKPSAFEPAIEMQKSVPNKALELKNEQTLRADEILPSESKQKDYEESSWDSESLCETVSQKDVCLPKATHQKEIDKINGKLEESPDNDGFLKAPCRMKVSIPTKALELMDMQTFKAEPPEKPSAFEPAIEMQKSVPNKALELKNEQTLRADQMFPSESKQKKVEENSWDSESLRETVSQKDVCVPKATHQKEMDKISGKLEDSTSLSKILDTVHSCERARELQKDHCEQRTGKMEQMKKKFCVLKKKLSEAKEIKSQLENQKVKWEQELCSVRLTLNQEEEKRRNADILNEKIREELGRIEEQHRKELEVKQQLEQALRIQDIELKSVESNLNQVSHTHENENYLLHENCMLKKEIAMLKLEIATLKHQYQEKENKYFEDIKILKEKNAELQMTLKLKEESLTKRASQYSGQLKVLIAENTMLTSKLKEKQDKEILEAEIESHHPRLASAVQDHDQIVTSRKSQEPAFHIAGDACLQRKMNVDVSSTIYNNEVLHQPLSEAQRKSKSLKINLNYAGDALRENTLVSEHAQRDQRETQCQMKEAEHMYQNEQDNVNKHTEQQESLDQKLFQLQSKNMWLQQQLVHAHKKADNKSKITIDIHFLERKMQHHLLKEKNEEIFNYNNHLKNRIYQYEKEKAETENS
# Chain of UniProt O76080 (O76080 whole entry, looked up): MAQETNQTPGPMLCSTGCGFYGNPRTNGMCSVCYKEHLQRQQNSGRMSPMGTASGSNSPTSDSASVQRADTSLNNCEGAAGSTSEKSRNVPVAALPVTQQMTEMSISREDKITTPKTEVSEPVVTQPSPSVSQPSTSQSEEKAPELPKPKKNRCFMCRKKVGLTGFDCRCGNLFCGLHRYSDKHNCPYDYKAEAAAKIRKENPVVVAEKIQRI
# Chain of UniProt Q96JP5 (Q96JP5 whole entry, looked up): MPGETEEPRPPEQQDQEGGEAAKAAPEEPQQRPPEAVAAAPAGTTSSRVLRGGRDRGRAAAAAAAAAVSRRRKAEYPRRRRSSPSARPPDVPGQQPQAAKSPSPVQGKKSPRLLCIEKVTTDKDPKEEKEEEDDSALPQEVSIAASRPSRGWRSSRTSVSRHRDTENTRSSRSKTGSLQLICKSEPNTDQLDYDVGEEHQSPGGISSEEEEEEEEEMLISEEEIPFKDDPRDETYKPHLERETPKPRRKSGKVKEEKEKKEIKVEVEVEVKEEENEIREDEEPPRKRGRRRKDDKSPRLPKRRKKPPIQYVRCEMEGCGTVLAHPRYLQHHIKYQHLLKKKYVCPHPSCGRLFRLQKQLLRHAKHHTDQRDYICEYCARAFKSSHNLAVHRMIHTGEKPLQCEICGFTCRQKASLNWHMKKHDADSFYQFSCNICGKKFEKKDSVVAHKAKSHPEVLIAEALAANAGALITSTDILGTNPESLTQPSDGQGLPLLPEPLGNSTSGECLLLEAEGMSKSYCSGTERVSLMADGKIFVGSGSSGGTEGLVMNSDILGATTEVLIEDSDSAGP
# Chain of UniProt O43298 (O43298 whole entry, looked up): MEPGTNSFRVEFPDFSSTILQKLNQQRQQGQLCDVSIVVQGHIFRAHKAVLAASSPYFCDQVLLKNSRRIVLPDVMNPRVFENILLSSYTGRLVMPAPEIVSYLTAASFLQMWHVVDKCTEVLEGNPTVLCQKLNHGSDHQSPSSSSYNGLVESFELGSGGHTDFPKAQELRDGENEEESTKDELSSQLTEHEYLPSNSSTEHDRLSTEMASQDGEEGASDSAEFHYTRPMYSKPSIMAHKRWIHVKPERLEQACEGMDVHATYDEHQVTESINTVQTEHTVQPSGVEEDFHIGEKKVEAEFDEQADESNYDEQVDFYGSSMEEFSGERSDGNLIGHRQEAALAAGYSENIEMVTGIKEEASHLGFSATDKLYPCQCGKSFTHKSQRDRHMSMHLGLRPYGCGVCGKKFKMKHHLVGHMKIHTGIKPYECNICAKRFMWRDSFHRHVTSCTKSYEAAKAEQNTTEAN
# Chain of UniProt Q04771 (Q04771 whole entry, looked up): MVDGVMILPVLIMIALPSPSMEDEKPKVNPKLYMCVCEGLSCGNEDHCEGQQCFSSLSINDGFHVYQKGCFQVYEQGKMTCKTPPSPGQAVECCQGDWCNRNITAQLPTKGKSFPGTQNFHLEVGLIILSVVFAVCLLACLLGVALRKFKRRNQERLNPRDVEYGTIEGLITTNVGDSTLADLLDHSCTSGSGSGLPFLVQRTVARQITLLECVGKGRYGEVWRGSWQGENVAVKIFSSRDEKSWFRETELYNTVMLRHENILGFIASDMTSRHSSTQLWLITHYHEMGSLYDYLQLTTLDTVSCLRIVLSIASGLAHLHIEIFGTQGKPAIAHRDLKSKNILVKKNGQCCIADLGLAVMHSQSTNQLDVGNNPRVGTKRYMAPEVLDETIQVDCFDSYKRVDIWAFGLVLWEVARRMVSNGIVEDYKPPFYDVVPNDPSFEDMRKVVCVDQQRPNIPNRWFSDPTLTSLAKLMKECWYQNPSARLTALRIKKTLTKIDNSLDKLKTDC
# Chain of UniProt Q9C0B5 (Q9C0B5 whole entry, looked up): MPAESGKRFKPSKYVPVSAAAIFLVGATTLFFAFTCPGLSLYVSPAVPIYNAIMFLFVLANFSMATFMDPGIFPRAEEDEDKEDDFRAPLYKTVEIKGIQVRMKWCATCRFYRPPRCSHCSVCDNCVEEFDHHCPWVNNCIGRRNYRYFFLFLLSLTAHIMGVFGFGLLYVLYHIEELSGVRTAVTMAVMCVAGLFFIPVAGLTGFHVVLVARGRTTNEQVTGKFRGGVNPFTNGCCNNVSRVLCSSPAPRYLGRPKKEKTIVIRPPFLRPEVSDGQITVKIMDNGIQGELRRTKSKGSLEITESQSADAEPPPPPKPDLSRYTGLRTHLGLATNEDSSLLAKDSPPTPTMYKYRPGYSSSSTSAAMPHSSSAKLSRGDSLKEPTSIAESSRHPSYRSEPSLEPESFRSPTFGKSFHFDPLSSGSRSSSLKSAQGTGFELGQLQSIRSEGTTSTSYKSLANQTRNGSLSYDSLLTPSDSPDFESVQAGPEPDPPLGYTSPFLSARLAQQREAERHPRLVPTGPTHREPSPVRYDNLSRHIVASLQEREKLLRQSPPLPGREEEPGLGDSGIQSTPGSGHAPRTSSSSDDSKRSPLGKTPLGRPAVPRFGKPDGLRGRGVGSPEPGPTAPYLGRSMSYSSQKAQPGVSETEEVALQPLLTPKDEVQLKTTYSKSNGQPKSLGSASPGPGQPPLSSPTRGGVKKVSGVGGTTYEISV
# Chain of UniProt P14621 (P14621 whole entry, looked up): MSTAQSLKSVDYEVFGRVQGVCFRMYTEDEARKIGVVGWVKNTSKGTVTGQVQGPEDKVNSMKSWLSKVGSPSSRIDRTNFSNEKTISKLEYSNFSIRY
# Chain of UniProt Q9BQI0 (Q9BQI0 whole entry, looked up): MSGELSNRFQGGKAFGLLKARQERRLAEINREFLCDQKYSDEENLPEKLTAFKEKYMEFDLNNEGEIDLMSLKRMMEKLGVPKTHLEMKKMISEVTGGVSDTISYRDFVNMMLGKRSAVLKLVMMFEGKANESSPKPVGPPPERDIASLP
target,measurement,setting,value
ZYG11B (UniProt Q9C0D3),log2 fold change,[1],0.057
same,log2 fold change,[2],0.086
same,log2 fold change,[3],0.011
same,log2 fold change,[4],-0.02
same,log2 fold change,[5],0.044
ALKBH1 (UniProt Q13686),log2 fold change,[6],-0.036
same,log2 fold change,[7],-0.001
same,log2 fold change,[8],0.051
ZADH2 (UniProt Q8N4Q0),log2 fold change,[1],0.012
same,log2 fold change,[2],-0.039
same,log2 fold change,[3],-0.076
same,log2 fold change,[4],-0.026
same,log2 fold change,[5],0.008
ALDH18A1 isoform 2 (UniProt P54886),log2 fold change,[6],0.229
same,log2 fold change,[7],-0.068
ZFAND5 (UniProt O76080),log2 fold change,[1],-0.025
same,log2 fold change,[2],-0.21
same,log2 fold change,[3],-0.129
same,log2 fold change,[4],-0.024
same,log2 fold change,[5],0.143
ZDHHC17 (UniProt Q8IUH5),log2 fold change,[1],0.014
same,log2 fold change,[2],0.062
same,log2 fold change,[3],-0.082
same,log2 fold change,[4],-0.039
same,log2 fold change,[5],-0.011
ALDH3A1 (UniProt P30838),log2 fold change,[7],-0.209
same,log2 fold change,[8],-0.339
ZWILCH (UniProt Q9H900),log2 fold change,[1],-0.077
same,log2 fold change,[2],0.036
same,log2 fold change,[3],0.063
same,log2 fold change,[4],0.037
same,log2 fold change,[5],0.002
ALG13 isoform 2 (UniProt Q9NP73),log2 fold change,[8],-0.109
AP5B1 (UniProt Q2VPB7),log2 fold change,[9],0.079
same,log2 fold change,[10],-0.023
same,log2 fold change,[7],-0.044
same,log2 fold change,[8],-0.003
AIP (UniProt O00170),log2 fold change,[9],0.012
same,log2 fold change,[10],-0.023
same,log2 fold change,[6],-0.006
same,log2 fold change,[7],0.025
same,log2 fold change,[8],0.125
ZBTB43 (UniProt O43298),log2 fold change,[1],-0.105
same,log2 fold change,[2],0.013
same,log2 fold change,[3],0.055
same,log2 fold change,[4],-0.097
same,log2 fold change,[5],-0.08
ANKRD44 isoform 2 (UniProt Q8N8A2),log2 fold change,[9],-0.032
same,log2 fold change,[10],-0.045
same,log2 fold change,[6],0.019
same,log2 fold change,[8],-1 (active)
ALKBH7 (UniProt Q9BT30),log2 fold change,[7],-0.012
same,log2 fold change,[8],-0.014
AGPAT1 (UniProt Q99943),log2 fold change,[9],-0.04
same,log2 fold change,[10],0.024
same,log2 fold change,[6],0.089
same,log2 fold change,[7],-0.038
same,log2 fold change,[8],-0.134
ABRACL (UniProt Q9P1F3),log2 fold change,[9],0.052
same,log2 fold change,[10],-0.221
same,log2 fold change,[7],0.054
same,log2 fold change,[8],0.075
"ACAT1, A0A5F9ZHJ0",log2 fold change,[8],-0.06
ANXA5 (UniProt P08758),log2 fold change,[9],0.031
same,log2 fold change,[10],0.016
same,log2 fold change,[6],0.013
same,log2 fold change,[7],0.033
same,log2 fold change,[8],0.075
AIF1L (UniProt Q9BQI0),log2 fold change,[9],0.072
same,log2 fold change,[10],-0.031
same,log2 fold change,[7],0.049
same,log2 fold change,[8],-0.022
ACYP2 (UniProt P14621),log2 fold change,[9],-0.061
same,log2 fold change,[10],-0.032
same,log2 fold change,[6],0.011
same,log2 fold change,[8],0.118
ZFP91 (UniProt Q96JP5),log2 fold change,[1],-0.038
same,log2 fold change,[2],-0.221
same,log2 fold change,[3],-0.052
same,log2 fold change,[4],0.096
same,log2 fold change,[5],0.03
ARHGEF2 (UniProt Q92974),log2 fold change,[9],0.023
same,log2 fold change,[10],-0.007
same,log2 fold change,[6],0.034
same,log2 fold change,[7],0.008
same,log2 fold change,[8],0.05
AGPAT2 (UniProt O15120),log2 fold change,[6],-0.11
same,log2 fold change,[8],0.034
AP3D1 isoform 2 (UniProt O14617),log2 fold change,[6],-0.009
same,log2 fold change,[8],0.061
AMDHD2 (UniProt Q9Y303),log2 fold change,[6],0.039
same,log2 fold change,[8],0.095
ACLY isoform 2 (UniProt P53396),log2 fold change,[9],0.099
same,log2 fold change,[10],-0.01
same,log2 fold change,[6],0.023
same,log2 fold change,[8],-0.325
ZER1 (UniProt Q7Z7L7),log2 fold change,[1],0
same,log2 fold change,[2],-0.007
same,log2 fold change,[3],0.018
same,log2 fold change,[4],-0.064
same,log2 fold change,[5],-0.03
ANKRD30A (UniProt Q9BXX3),log2 fold change,[9],-0.04
same,log2 fold change,[10],-0.051
same,log2 fold change,[7],-0.03
same,log2 fold change,[8],0.064
ARHGEF2 (UniProt V9GYF0),log2 fold change,[6],0.098
same,log2 fold change,[7],0.105
ZDHHC5 (UniProt Q9C0B5),log2 fold change,[1],0.015
same,log2 fold change,[2],0.007
same,log2 fold change,[3],0.04
same,log2 fold change,[4],-0.013
same,log2 fold change,[5],0.077
ZNF143 (UniProt P52747),log2 fold change,[1],0.015
same,log2 fold change,[2],-0.013
same,log2 fold change,[3],-0.022
same,log2 fold change,[4],0.064
same,log2 fold change,[5],0.107
AGGF1 (UniProt Q8N302),log2 fold change,[9],0.042
same,log2 fold change,[10],0.049
same,log2 fold change,[6],0.024
same,log2 fold change,[8],-0.149
ANXA2 (UniProt H0YL33),log2 fold change,[9],0.079
same,log2 fold change,[10],-0.079
same,log2 fold change,[7],-0.135
same,log2 fold change,[8],0.466
ZNF622 (UniProt Q969S3),log2 fold change,[1],-0.028
same,log2 fold change,[2],0.033
same,log2 fold change,[3],0.073
same,log2 fold change,[4],-0.016
same,log2 fold change,[5],-0.049
YIPF5 isoform 3 (UniProt Q969M3),log2 fold change,[1],0
same,log2 fold change,[2],0.025
same,log2 fold change,[3],0.018
same,log2 fold change,[4],0.002
same,log2 fold change,[5],0.08
ANKRD10 (UniProt Q9NXR5),log2 fold change,[9],-0.131
same,log2 fold change,[10],-0.027
same,log2 fold change,[6],0.025
same,log2 fold change,[7],0.06
same,log2 fold change,[8],-0.019
ACVR1 (UniProt Q04771),log2 fold change,[9],-0.052
same,log2 fold change,[10],-0.055
same,log2 fold change,[7],-0.102
same,log2 fold change,[8],-0.126
